Consider 40 compounds from PubChem BioAssay (NCI).

The panel holds about 83,000 compounds, 20% with a hit somewhere; the sample as a whole holds those more often.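 Note: values are percent growth. 100 is the growth of untreated cells, values between 100 and 0 indicate rising inhibition; between -100 and 0 indicates cell death.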 Values without a mark were called inactive. Calls of active or inactive are those of the source. Rule for the calls: active = growth percent below 10; inactive = the rest.

The first test has as its system SW-620 colon. Kind of test: NCI-60 one-dose screen, 48 h (100 = growth as untreated, 0 = no growth, -100 = all killed). To be noted: 10 µM unless noted.
With `Cc1[nH]c(C(=O)Nc2ccccc2OC2CCNCC2)c(Cl)c1Cl`, the growth is 1.77% (active). With `O=C(Nc1cccc(Cl)c1)Nc1cccc(Cn2c(=O)[nH]c3ccc(Oc4ncccn4)cc3c2=O)c1`, the growth was 72.3%. On the same count and under the same terms, next, `CCCCCCC12CCC(=O)N1CCc1cncn12` (configuration not stated): 102%.

In the case of `CCCC/C(CC)=N\NS(=O)(=O)c1ccc([N+](=O)[O-])cc1`, the growth is 106%.

Consider `C[C@@H](CO)[C@@H]1CCC=C2CC[C@]3(C)[C@H](CC[C@@H]4[C@@]5(C)CCCNC(C)(C)[C@@H]5CC[C@]43C)[C@H]21`, for which the growth was -72.1% (active).

For `O=C1NC2(Nc3ccccc31)C(=O)Nc1c(Cl)cc(Cl)cc12` (configuration not stated), the growth was 100%. On the same count and under the same terms, next, `CSc1nc2ccccc2cc1/C=[N+](\[O-])c1ccccc1`: 28.9%; `O=C(NCCNc1nccc(Nc2ccc(S(=O)(=O)Nc3ccccn3)cc2)n1)c1cccc([N+](=O)[O-])c1`: 102%; `COc1ccc(CN2c3ccccc3Sc3ccccc32)cc1F`: 23.8%. The same measure, in the same setting: next, `CCCCC1=C(P(=O)(O)O)N[C@H](C(=O)O)CS1`: 96.9%; `Nc1ncnc2c1C(c1ccccc1)c1ccc3ccccc3c1O2` (configuration not stated): 94.9%; `O=c1c2cccc3c(N4CCCC4)ccc(c32)c2nc3ccccc3n12`: 59.5%. The same measure, in the same setting: the result for `CCN(CC)CCCCCNc1cc(OC(=O)c2ccc(Cl)cc2)cc2cccnc12` reads 105%; that for `CSc1oc(C)nc1[P+](c1ccccc1)(c1ccccc1)c1ccccc1`, 65.1%; that for `COc1ccc(-c2ccc(=O)oc2-c2cc(OC)c(OC)c(OC)c2)cc1O`, 9.8% (active). For `C=C1CC[C@@H]2[C@](C)(COC(C)=O)[C@H](OC(C)=O)CC[C@@]2(C)[C@@H]1CC(Nc1ccc(S(=O)(=O)Nc2ncccn2)cc1)C1=CCOC1=O` (some centres not stated), the growth was -70% (active). Still for that read-out and setting: next, `C=CCOC(=O)Nc1cccn([C@H](Cc2ccccc2)C(=O)NCCC(C)C)c1=O`: 109%. Turning to `Cc1[nH]c(C(=O)Nc2ccc(C(=O)N3CCN(c4cc5c(cc4F)c(=O)c(C(=O)O)cn5C4CC4)CC3)cc2OC(C)C)c(Cl)c1Cl`, the growth is 96.3%.

Regarding `CC1CCN(S(=O)(=O)c2ccc(S(=O)(=O)N3CCCC(c4nc5c(nnn5Cc5cccc(Cl)c5)c(=O)[nH]4)C3)cc2)CC1` (configuration not stated), the growth is 33.4%.

Take `N#Cc1c(-c2ccc(Cl)cc2)c(C#N)c2c(C#N)c(N)nn2c1N`: the growth is 94.7%. Same read-out and setting: the result for `O=C(Nn1c2c(sc1=NC1CC1)C(=O)c1ccccc1C2=O)c1cc2ccc1CCc1ccc(cc1)CC2` reads 18.3%. Still for that read-out and setting: the result for `Nc1nc2ccc(-c3nc4ccc5[nH]ncc5c4c4c3CCCC4)cc2s1` reads 106%; that for `CCOC(=O)c1c(NC(=O)c2ccc(Cl)cc2)sc2c(CN(C)C)c(O)ccc12`, 28.1%; that for `N#Cc1nc(-c2ccc(F)cc2)oc1S(=O)(=O)N1CCCCC1`, -72.2% (active). Still for that read-out and setting: next, `CCOC(=O)n1ccn(C)c1=S`: 111%; `O=C(Nc1ccc(Oc2cccc(F)c2)c(Cl)c1)c1cccnc1`: 25.8%; `O=C1/C(=C/c2cccc(F)c2)CN(C(=O)C(Cl)Cl)C/C1=C\c1cccc(F)c1`: -63.2% (active).

In the next test the test system is MCF7 breast. Described as above. To be noted: 10 µM unless noted.
`COC12C=C/C(=C(/C(=O)OCc3ccncn3)C(=O)CCCCCCCCC3(OC)C=C/C(=C(/C(=O)OCc4ccncn4)C(=O)CCCCCCCC1)O3)O2`: the growth is 5.92% (active). The same measure, in the same setting: the result for `CN(/C(N)=N/N=C/c1c2ccccc2cc2ccccc12)C1CCCCC1` reads 32.8%; that for `Cn1cc(-c2csc(-c3c[nH]c4ccc(Br)cc34)n2)c2ccnc(Cl)c21`, 46.6%; that for `COC(=O)c1nc(-c2ccc(C)cc2)oc1S(=O)(=O)c1cccc(OC)c1`, 95.6%. Consider `CCCCn1c(=O)[nH]c(N)c([C@@H]2c3c([nH]c(=O)n(CCCC)c3=O)Oc3ccc4ccccc4c32)c1=O`, for which the growth was 46%. Still for that read-out and setting: next, `O=C(O)c1cn(C2CC2)c2cc(N3CCN(C(=O)N(c4ccccc4)c4nc(-c5ccccc5)cs4)CC3)c(F)cc2c1=O`: 6.99% (active); `CCC(C)(C)C(=O)O[C@H]1C[C@@H](C)C=C2C=C[C@H](C)[C@H](CC[C@@H]3CC(SCCN)CC(=O)O3)[C@H]21` (some centres not stated): 79.9%; `COc1cc(OC)c(NC(=O)c2cc3ccccc3cc2O)cc1Cl`: 76.1%. On the same count and under the same terms, next, `O=C(Nc1cccc2ccccc12)NC1CC1`: 87%. For `COc1ccc(C(=O)c2cc3c(N)c(C(=O)Nc4ccc(C)cc4)sc3nc2C)cc1`, the growth is 18.8%. Same read-out and setting: the result for `CCCCCCCCCCCCCCCCCCOc1ccccc1CC(=O)OCC[N+](C)(C)C` reads 34%; that for `C=CC[Se]C(=O)Cc1c(C)n(C(=O)c2ccc(Cl)cc2)c2ccc(OC)cc12`, -4.29% (active); that for `Cc1cc(N2CCCCC2)cc(C)c1-c1csc(NC(=O)c2ccncc2)n1`, 32.6%. On the same count and under the same terms, the result for `Cc1[nH]c(C(=O)Nc2ccccc2OC2CCNCC2)c(Cl)c1Cl` reads -45% (active); that for `O=C(Nc1cccc(Cl)c1)Nc1cccc(Cn2c(=O)[nH]c3ccc(Oc4ncccn4)cc3c2=O)c1`, 35.8%; that for `CCCCCCC12CCC(=O)N1CCc1cncn12` (configuration not stated), 94.8%. Still for that read-out and setting: next, `CCCC/C(CC)=N\NS(=O)(=O)c1ccc([N+](=O)[O-])cc1`: 102%; `C[C@@H](CO)[C@@H]1CCC=C2CC[C@]3(C)[C@H](CC[C@@H]4[C@@]5(C)CCCNC(C)(C)[C@@H]5CC[C@]43C)[C@H]21`: 7.68% (active). `O=C1NC2(Nc3ccccc31)C(=O)Nc1c(Cl)cc(Cl)cc12` (configuration not stated): the growth was 88.9%. Still for that read-out and setting: the result for `CSc1nc2ccccc2cc1/C=[N+](\[O-])c1ccccc1` reads 24.9%; that for `O=C(NCCNc1nccc(Nc2ccc(S(=O)(=O)Nc3ccccn3)cc2)n1)c1cccc([N+](=O)[O-])c1`, 88.5%; that for `COc1ccc(CN2c3ccccc3Sc3ccccc32)cc1F`, 16%. The same measure, in the same setting: next, `CCCCC1=C(P(=O)(O)O)N[C@H](C(=O)O)CS1`: 89.3%; `Nc1ncnc2c1C(c1ccccc1)c1ccc3ccccc3c1O2` (configuration not stated): 67.4%. The same measure, in the same setting: the result for `O=c1c2cccc3c(N4CCCC4)ccc(c32)c2nc3ccccc3n12` reads 50.1%.

For the compound `CCN(CC)CCCCCNc1cc(OC(=O)c2ccc(Cl)cc2)cc2cccnc12`, the growth is 86.5%.

In the case of `CSc1oc(C)nc1[P+](c1ccccc1)(c1ccccc1)c1ccccc1`, the growth was 23.5%. The same measure, in the same setting: the result for `COc1ccc(-c2ccc(=O)oc2-c2cc(OC)c(OC)c(OC)c2)cc1O` reads 1.84% (active); that for `C=C1CC[C@@H]2[C@](C)(COC(C)=O)[C@H](OC(C)=O)CC[C@@]2(C)[C@@H]1CC(Nc1ccc(S(=O)(=O)Nc2ncccn2)cc1)C1=CCOC1=O` (some centres not stated), -19.6% (active). Same read-out and setting: next, `C=CCOC(=O)Nc1cccn([C@H](Cc2ccccc2)C(=O)NCCC(C)C)c1=O`: 92.8%. Same read-out and setting: next, `Cc1[nH]c(C(=O)Nc2ccc(C(=O)N3CCN(c4cc5c(cc4F)c(=O)c(C(=O)O)cn5C4CC4)CC3)cc2OC(C)C)c(Cl)c1Cl`: 88.8%. For the compound `CC1CCN(S(=O)(=O)c2ccc(S(=O)(=O)N3CCCC(c4nc5c(nnn5Cc5cccc(Cl)c5)c(=O)[nH]4)C3)cc2)CC1` (configuration not stated), the growth was 23.3%. Same read-out and setting: next, `N#Cc1c(-c2ccc(Cl)cc2)c(C#N)c2c(C#N)c(N)nn2c1N`: 81.3%; `O=C(Nn1c2c(sc1=NC1CC1)C(=O)c1ccccc1C2=O)c1cc2ccc1CCc1ccc(cc1)CC2`: 11.5%; `Nc1nc2ccc(-c3nc4ccc5[nH]ncc5c4c4c3CCCC4)cc2s1`: 97.7%. Still for that read-out and setting: the result for `CCOC(=O)c1c(NC(=O)c2ccc(Cl)cc2)sc2c(CN(C)C)c(O)ccc12` reads 66.6%; that for `N#Cc1nc(-c2ccc(F)cc2)oc1S(=O)(=O)N1CCCCC1`, 56%; that for `CCOC(=O)n1ccn(C)c1=S`, 102%.

`O=C(Nc1ccc(Oc2cccc(F)c2)c(Cl)c1)c1cccnc1`: the growth was 19.6%. `O=C1/C(=C/c2cccc(F)c2)CN(C(=O)C(Cl)Cl)C/C1=C\c1cccc(F)c1`: the growth was -46.7% (active).
